Reference: PubChem BioAssay (NCATS)
Inconclusive results are not listed. Activity calls are given as the source filed them. Unless noted, the call rests on the fitted dose curve; in most records, active means well fitted curve in the direction sought with a large enough effect; inconclusive means small, poorly fitted or top-dose-only effect, or another doubt; inactive means no such curve, though single readings can be large; an effect the other way counts as inactive or inconclusive.

Experiments:
[1] = biological target: Arylsulfatase A (Homo sapiens) (UniProt P15289); test: qHTS screen for enhancers of Arylsulfatase A (ASA1): LOPAC Validation Assay (AID 720538); conditions: ASA enzyme activity, LOPAC qHTS enhancer assay; series mostly up to 57.5 µM; further: potency means the concentration at half of the fitted maximal effect
Summary of the method: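 SV40-transformed fibroblasts from an MLD patient (ASA-I179S) were treated with compound for 48 h at 37 C. They were then lysed with 0.5 mM pNCS substrate (final) for 14 h at room temperature and stopped with NaOH; signal read by fluorescence (Ex 525/Em 598 nm), with increase denoting enhanced activity.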

[2] = qHTS for compounds that reverse cellular toxicity of Amyloid beta (A-beta) peptide in yeast: LOPAC Validation Assay (AID 720559); conditions: yeast expressing A-beta; series mostly up to 46.1 µM;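 further: plate controls were DMSO for no effect and equimolar ferric chloride plus clioquinol rescue for full effect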
Summary of the method: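 Yeast expressing toxic A-beta grown with pinned compounds at 30 C for 48 hr. Growth measured as absorbance at 600 nm; data normalized to DMSO and to an equimolar FeCl3/clioquinol mixture as positive control.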

[3] = qHTS for Activators of Parkin Expression: LOPAC Validation Assay (NLuc Reporter) (AID 720572); conditions: Parkin promoter NanoLuc reporter cells, luminescence; series mostly up to 46.1 µM
Summary of the method: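 Compound effects on Parkin promoter activity were measured as NanoLuc luminescence after 24 h at 37 C. The neuronal reporter line also carried FLuc, which was read first. LOPAC compounds were tested at 7 concentrations, with normalization to DMSO (0%) and positive control (100%).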

[4] = qHTS assay for small molecule activators of the p53 signaling pathway (AID 651743; active means well fitted activation curve with a large enough effect in the signal ratio, not every such curve was filed as active; the % refers to the signal ratio; further: % of control where 0% means no effect); conditions: HCT-116 p53RE-bla, beta-lactamase FRET ratio, 16 h; active compounds read high
Summary of the method: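 A beta-lactamase reporter under p53 response element control, stably carried by HCT-116 cells, reported pathway activation. Test compounds were applied for 16 hours at 37 C, and fluorescence was measured 2 hours after adding the B/G FRET substrate.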

[5] = qHTS assay for small molecule activators of the nuclear factor-kappa B (NF-kB) signaling pathway (AID 651749; active means well fitted activation curve with a large enough effect in the signal ratio; the % refers to the signal ratio; further: % of control where 0% means no effect); conditions: NF-kB-bla ME-180 cells, beta-lactamase FRET ratio, 16 h; active compounds read high
Summary of the method: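 FRET-based beta-lactamase detection in ME-180 cells reports NF-kB response-element-driven transcription following overnight (16 hr) compound treatment.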

[6] = qHTS assay for environmental chemicals that activate the Aryl hydrocarbon Receptor (AhR) signaling pathway (AID 651777); conditions: 1A2-DRE human hepatoma cells, luciferase, 24 h; active compounds read high; further: % of control where 0% means no effect; nearly all actives have a fitted effect of over 15% in size
Summary of the method: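 Luminescence read-out: One-Glo added for 30 min at RT after 24 hr compound treatment (37 C, 5% CO2) of human hepatoma cells expressing a DRE/CYP1A2 promoter–luciferase reporter; increased signal indicates AhR activation.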

[7] = biological target: Peroxisome proliferator-activated receptor alpha (Homo sapiens) (UniProt Q07869); test: qHTS assay for small molecule agonists of the peroxisome proliferator-activated receptor alpha (PPARalpha) signaling pathway (AID 651778); conditions: PathHunter PPARalpha complementation, chemiluminescence, 6 h; max response: active compounds read high; further: % of control where 0% means no effect
Summary of the method: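 Chemiluminescence from complemented enzyme reported PPARalpha activation in cells after 6 hr of compound treatment at 37 C. The detection reagent was incubated for 60 min at room temperature, and compounds were scored as agonists.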

[8] = qHTS assay for small molecule agonists of the antioxidant response element (ARE) signaling pathway measured by Nrf2-dependant transcriptional activity - cell viability counter screen (AID 720653; active means well fitted curve in the direction sought with a large enough effect in the repeat runs; an effect the other way counts as inactive or inconclusive; further: on the % scale 0 is the no-effect control and ±100 the full control effect); conditions: ARE-bla HepG2 viability, CellTiter-Glo ATP luminescence, 16 h; active compounds read low
Summary of the method: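 Cytotoxicity counter screen: intracellular ATP quantified by CellTiter-Glo luminescence in the same ARE-bla HepG2 plates, after 16 h compound exposure and a 2 h beta-lactamase substrate step.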

[9] = qHTS for Activators of Parkin Expression: LOPAC Validation Assay (FLuc Reporter) (AID 720573); conditions: Cell line, PRKN promoter firefly luciferase reporter; series mostly up to 46.1 µM
Summary of the method: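 Neuronal cell line stably expressing FLuc/NLuc coincidence reporter under the Parkin promoter, 1,500 cells/well, dosed 24 h after seeding in 7-point series for 24 h at 37 C. FLuc luminescence read; normalized to DMSO and positive control (100%).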

Sequence of Arylsulfatase A (Homo sapiens) (P15289 whole entry, looked up): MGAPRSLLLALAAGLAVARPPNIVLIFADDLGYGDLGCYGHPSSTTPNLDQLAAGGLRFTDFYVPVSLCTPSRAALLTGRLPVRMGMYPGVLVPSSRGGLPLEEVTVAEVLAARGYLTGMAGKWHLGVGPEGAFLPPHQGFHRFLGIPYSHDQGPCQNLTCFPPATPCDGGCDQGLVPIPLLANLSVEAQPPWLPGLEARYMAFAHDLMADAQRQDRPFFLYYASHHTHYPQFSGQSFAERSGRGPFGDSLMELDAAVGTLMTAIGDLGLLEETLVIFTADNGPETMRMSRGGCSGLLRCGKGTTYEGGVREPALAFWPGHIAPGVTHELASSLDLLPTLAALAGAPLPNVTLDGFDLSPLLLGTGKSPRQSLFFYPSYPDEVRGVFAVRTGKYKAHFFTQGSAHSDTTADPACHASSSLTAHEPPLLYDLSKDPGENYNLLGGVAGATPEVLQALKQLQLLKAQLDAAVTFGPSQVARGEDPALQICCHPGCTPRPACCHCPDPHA
Sequence of Peroxisome proliferator-activated receptor alpha (Homo sapiens) (Q07869 whole entry, looked up): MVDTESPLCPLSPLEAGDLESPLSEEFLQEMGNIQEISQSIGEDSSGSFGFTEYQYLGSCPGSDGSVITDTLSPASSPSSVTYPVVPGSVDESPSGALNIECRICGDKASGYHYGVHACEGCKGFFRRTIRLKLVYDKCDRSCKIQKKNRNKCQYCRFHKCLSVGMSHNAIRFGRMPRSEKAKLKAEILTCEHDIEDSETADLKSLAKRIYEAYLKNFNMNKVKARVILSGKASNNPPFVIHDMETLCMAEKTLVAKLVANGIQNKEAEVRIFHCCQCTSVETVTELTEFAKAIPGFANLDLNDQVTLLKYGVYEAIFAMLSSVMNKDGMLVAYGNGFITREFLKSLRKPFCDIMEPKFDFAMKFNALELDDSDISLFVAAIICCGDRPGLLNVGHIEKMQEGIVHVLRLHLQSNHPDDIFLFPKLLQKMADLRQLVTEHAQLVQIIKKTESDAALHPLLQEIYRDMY

CC(N)(Cc1ccc(O)cc1)C(=O)O (stereo not given)
inactive: Potency [1]

C#CCn1c(=O)c2c(ncn2C)n(C)c1=O
inactive: Potency [1] | outcome [2] | Potency [3]

CC1=C(/C=C/C(C)=C/C=C/C(C)=C\C(=O)O)C(C)(C)CCC1
inactive: activation [4] -4.89% | activation [5] -1.8% | activation [6] 6.61% | max response [7] 0.529% | Potency [1] | outcome [2] | Potency [3] | max response [8] 3.98%

CNCCc1cnc(CCC(c2ccccc2)c2ccccc2)[nH]1
inactive: Potency [1] | outcome [2] | Potency [3]

NC1CONC1=O (stereo not given)
inactive: Potency [1]

Oc1ccc(/C=C/c2ccc(/C=C/c3ccc(O)cc3)c(Br)c2)cc1
inactive: Potency [1]

CCC1(O)CC2CN(CCc3c([nH]c4ccccc34)[C@@](C(=O)OC)(c3cc4c(cc3OC)N(C=O)C3[C@]45CCN4CC=C[C@@](CC)([C@@H](OC(C)=O)[C@]3(O)C(=O)OC)[C@H]45)C2)C1 (stereo not given in full)
inactive: Potency [1] | outcome [2] | Potency [3] | Potency [9]

NC(C(=O)N[C@@H]1C(=O)N2C(C(=O)O)=C(Cl)CS[C@H]12)c1ccccc1 (stereo not given in full)
inactive: Potency [1] | outcome [2] | Potency [3] | Potency [9]

Nc1ccc2c3c(cccc13)C(=O)NC2=O
inactive: outcome [2] | Potency [3] | Potency [9]
active: Potency [1] 4.26 µM

O=C(O)/C=C/c1ccc(O)c(O)c1
inactive: Potency [1] | outcome [2] | Potency [3] | Potency [9]

Cc1cccc(C)c1OCC(N)C(C)C (stereo not given)
inactive: Potency [1] | outcome [2] | Potency [3] | Potency [9]

CN1CCc2cc(Cl)c(O)cc2[C@@H](c2ccccc2)C1
inactive: Potency [1] | outcome [2] | Potency [3] | Potency [9]

CCSC(=N)N
inactive: Potency [1] | outcome [2] | Potency [3] | Potency [9]
